Drawing on PubChem BioAssay (NCI), this text covers growth for 36 compounds.

The structures appear in SMILES notation. Several values for one entry are separate records, joined by “and”; a condition that tells them apart may be missing. Equal entries are not always repeated. Compounds without any hit were thinned out: in the full panel of roughly 83,000, 20% have a hit.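 How to read the values: 0–100, growth inhibition (40 = 60% inhibited); 0, no net growth; -100 to 0, cell death (-40 = 40% of starting cells died; -100 = all dead).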 Activity calls are given as the source filed them. The calls were made as follows: active = growth percent below 10; inactive = the rest.

The test system of the experiment is SK-MEL-28 melanoma. Description: NCI-60 one-dose screen, 48 h (100 = growth as untreated, 0 = no growth, -100 = all killed). The following applies: 10 µM unless noted.
For the compound `Oc1cccnc1CN1CCOCC1`, the growth is 107% (inactive) and 105% (inactive). Consider `COc1cc2c(cc1O)C(=O)CCCC2`, for which the growth is 111% (inactive). The result for `S=c1nn[nH]n1C1CCCCC1` reads 117% (inactive); that for `Cc1ccc(NC(=S)N/C=C(\c2ccccc2)S(=O)Cc2ccccc2)c(C)c1` (stereo unspecified), 112% (inactive); that for `O=C(O)/C=C/C=C/c1ccccc1`, 103% (inactive) and 109% (inactive).

Consider `CC(C)(C(=O)c1cccnc1)c1cccnc1`, for which the growth is 112% (inactive) and 121% (inactive).

Turning to `CCCCCCC(C)CC1=C(O)c2ccccc2C(=O)C1=O` (stereo unspecified), the growth is 64.4% (inactive).

On to `S=c1ccc2ccccc2[nH]1`, for which the growth is 109% (inactive) and 103% (inactive). The result for `O=C1C2=C(Nc3cc(Cl)ccc3N2)OC1c1c[nH]c2ccc(COc3ccccc3)cc12` (stereo unspecified) reads 94% (inactive); that for `Oc1ccc(O)c(-c2ccccc2)c1`, 77.4% (inactive); that for `O=C1C=CC[C@H](/C=C/c2ccccc2)O1`, 40.3% (inactive) and -22.5% (active).

Consider `COC(=O)c1nc(=S)[nH]c(C(=O)OC)c1C(=O)c1ccccc1`, for which the growth was 105% (inactive).

On to `COc1ccc(COC=O)cc1`, for which the growth was 111% (inactive). In the case of `OCCCc1ccccc1`, the growth is 108% (inactive). As for `O=c1[nH]c(=O)c2[nH]c(=O)[nH]c2[nH]1`, the growth is 98.9% (inactive).

Turning to `O=[N+]([O-])c1cccc(N=Cc2ccccc2)c1`, the growth is 122% (inactive).

On to `O=C(NC(=O)c1ccc(F)c(Cl)c1)NC1CC1`, for which the growth is 111% (inactive) and 107% (inactive). In the case of `COCCCNC1=C(C#N)C(=O)NC(c2cccs2)S1` (stereo unspecified), the growth is 113% (inactive).

On to `CN(C)c1ccc(C(=N)c2ccc(N(C)C)cc2)cc1`, for which the growth was 44% (inactive) and 36% (inactive). As to `Cc1cccc(Cl)c1N`, the growth was 106% (inactive). Regarding `ON=C(C1CCCCC1)C1CCCCC1`, the growth was 102% (inactive). The result for `CNc1ccc(Cl)cc1S(=O)(=O)c1ccccc1[N+](=O)[O-]` reads 96.2% (inactive).

As to `Cc1c(O)nc(N)[nH]c1=O`, the growth is 110% (inactive). As for `Cc1cc(Cl)nc(Nc2ccccc2)n1`, the growth is 109% (inactive). On to `CCCC(=O)OCC(COC(=O)CCC)OC(=O)CCC`, for which the growth was 108% (inactive). The result for `N#Cc1c(N)nc2c(c(-c3ccc(Cl)cc3)nn2-c2ccccc2)c1C#N` reads 114% [100 µM] (inactive); that for `Cc1c(Cl)cc(Cl)c(N)c1Cl`, 110% (inactive); that for `CCOC(=O)c1csc(N)n1`, 98.9% (inactive) and 106% (inactive). The result for `O=c1[nH]c(=O)n(C2OC(CO)C(O)C2O)cc1I` (stereo unspecified) reads 106% (inactive) and 110% (inactive). The result for `C(=N\OCCc1ccccc1)/c1ccccn1` reads 114% (inactive) and 112% (inactive). `O=c1[nH]nnc2cc(Cl)ccc12`: the growth is 117% (inactive) and 109% (inactive). Regarding `CC(CN(C)C)CN1c2ccccc2Sc2ccccc21` (stereo unspecified), the growth was 87.6% (inactive) and 113% (inactive) and 68.2% (inactive). As for `CCOP(C)(=O)/C(Cc1ccc(OC)c(OC)c1)=N\O` (stereo unspecified), the figure is 111% (inactive).

For `O=C(O)COc1ccccc1F`, the growth is 112% (inactive). The result for `CC(=O)Nc1ccc(OC(C)=O)cc1` reads 82.6% (inactive) and 110% (inactive). As for `CC(C)(C)OC(=O)NCCc1ccc(N)cc1`, the figure is 112% (inactive).
